Source: PubChem
CFTR F508del cor: CFTR F508del correction in bronchial cells | hit rate 0.36% among 350,000 | activity (quench increase), % at 7.58 µM | CFBE cells, YFP halide quenching; stimulated with forskolin plus potentiator P3; % fluorescence drop versus neutral controls;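 active means mean added fluorescence quench of at least 8% versus neutral control, with both replicates also reaching 8%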;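 further: cells transiently co-express mutant CFTR-F508del with the halide-sensitive YFP; corrector assay measuring rescue of mutant channel to the surface after 24 h compound exposure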
ARNT-TACC3 inh: disruptors of human ARNT/TACC3 interaction; Q9Y6A5; AlphaScreen His-ARNT PAS-B/GST-TACC3 binding, luminescence; TACC3 fragment carries E629A point mutation; inhibition, % at 9.99 µM; hit rate 0.66% among 390,000; AID 623870;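 active means mean inhibition of replicates at least 50% and at least half of replicates each reaching 50%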
PglD DTNB: PglD (C. jejuni) enzyme inhibition. hit rate 0.098% among 360,000. inhibition, % at 12.5 µM. purified PglD enzyme, DTNB colorimetric CoA detection; in the data active means inhibition above about 16%, passing the limit was not always enough
Statin myotox sup: suppressors of simvastatin-induced myotoxicity in C2C12 myotubes. AID 602340. rescue of ATP level, % at 7.49 µM. ATP luminescence, 48 h; scaled: DMSO 0, geranylgeraniol control 100. hit rate 0.78% among 330,000;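 active means mean ATP rescue above about 67%, or every replicate alone reaching that limit, limit read from the data, passing the limit was not always enough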;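 further: myotubes were challenged with 10 µM simvastatin during compound exposure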
Hits are given with their value; i = inactive; nt = no result given. The list is not random: actives were taken first. Their share in the collection is about 1.4%.

SMILES	CFTR F508del cor	ARNT-TACC3 inh	PglD DTNB	Statin myotox sup
Fc1cccc(CN2CCN3CCCC3C2C2CCCCC2)c1 (configuration not stated)	nt	i	i	129
N#Cc1cc2c(nc1SCC(=O)N1CCCCC1)CCCCC2	nt	nt	i	117
Cc1ccc(NC(=O)Cc2nc(-c3c[nH]c(C(=O)N4CCCC4)c3)cs2)c(C)c1	8.8	i	i	i
COc1cc(NC(=O)COC(=O)c2n[nH]c3ccccc23)c(C)cc1[N+](=O)[O-]	20	i	i	i
O=C(c1ccc2c(c1)OCO2)N1CC2(C1)[C@H](c1ccccc1)[C@H](CO)N2C(=O)C1CCCC1	i	nt	nt	nt
O=C(N[C@@H]1CC[C@@H](CCNC(=O)c2cnccn2)O[C@H]1CO)c1ccc2c(c1)OCO2	i	i	i	i
OC[C@@H]1[C@@H](c2ccc(C#Cc3ccccc3)cc2)[C@@H]2CN(Cc3cncnc3)CCCCN12	i	i	i	nt
O=C(N/N=C/c1cc(O)ccc1Br)c1cccnc1	i	85	i	i
O=C1NCCCC1C(=O)N/N=C/c1cc([N+](=O)[O-])ccc1O (configuration not stated)	i	70	i	i
C[C@H](CO)N1C[C@H](C)[C@@H](CN(C)C(=O)C2CC2)Oc2cc(C#Cc3ccncc3)ccc2S1(=O)=O	i	i	i	i
COc1ccc(Nc2nc3cc(-c4sccc4C)sc3c(=O)n2C)cc1OC	9.6	nt	i	i
COc1ccc(CN(C)C[C@H]2Oc3ccc(NC(=O)Nc4ccc(C(F)(F)F)cc4)cc3C(=O)N([C@H](C)CO)C[C@H]2C)cc1	i	i	i	i
C/C=C/c1ccc(OCCCNC(C)CC)c(OC)c1 (configuration not stated)	nt	i	i	99
C=CCn1c(=O)/c(=C\c2ccsc2)s/c1=C(/C#N)C(=O)NCCN1CCOCC1	nt	i	i	112
NC[C@H]1O[C@@H](n2ccc(N)nc2=O)[C@H](O)[C@@H]1O	i	nt	i	i
COc1cc(/C=C/C(=O)/C=C(O)/C=C/c2ccc(O)c(OC)c2)ccc1O	i	i	i	140.4
Cc1ccc(-n2c(SCc3ccc(C#N)cc3)nnc2-c2ccccn2)cc1	nt	i	i	i
C[C@@H]1CCCCO[C@H](CN(C)S(C)(=O)=O)[C@@H](C)CN([C@@H](C)CO)C(=O)c2cc(NS(=O)(=O)c3ccc(F)cc3)ccc2O1	i	i	i	102
Cc1ccccc1-c1ccc([C@@H]2[C@H]3CN(S(=O)(=O)c4cn(C)cn4)CCCCN3[C@H]2CO)cc1	i	i	i	nt
COC(=O)c1c(CC[C@@H](CO)NC(=O)N[C@H](Cc2ccccc2)Cn2cc(-c3ccccc3N)nn2)oc(C(C)=O)c1C(=O)OC	i	nt	nt	nt
O=[N+]([O-])c1ccc(O)c2ncccc12	i	56	i	i
O=C(CSc1ccc2nnc(-c3ccccn3)n2n1)Nc1ccccc1	i	47	i	i
CCn1cc([N+](=O)[O-])c(C(=O)N2N=C(c3ccc4ccccc4c3)CC2c2ccccc2O)n1 (configuration not stated)	nt	i	i	i
C[C@@H]1CN([C@H](C)CO)C(=O)Cc2cc(NC(=O)Nc3cccc4ccccc34)ccc2O[C@H]1CN(C)Cc1ccccc1	i	i	i	73
CCCOc1cc(N(CC)CC)ccc1/C=C(/C#N)c1nc2ccc(C)cc2[nH]1	34	i	i	i
SMILES	CFTR F508del cor	ARNT-TACC3 inh	PglD DTNB	Statin myotox sup
CCOC(=O)c1nn(-c2ccc(F)cc2)c(C)c1C(C)=O	nt	i	i	74
COc1cccc(C2=CC(c3ccccc3)n3nnnc3N2)c1 (configuration not stated)	15	i	i	i
O=C(CCN1CCCCC1)NCC[C@@H]1CC[C@H](NS(=O)(=O)c2cccc(F)c2)[C@H](CO)O1	i	i	i	i
O=c1oc2ccccc2c(Nc2cc3ccccc3cc2O)c1[N+](=O)[O-]	8.5	i	nt	i
CC(C(=O)Nc1ccc(C(=O)O)c(O)c1)N1C(=O)/C(=C\c2ccco2)SC1=S (configuration not stated)	nt	i	i	125.8
CC(=O)Nc1ccc(S(=O)(=O)Nc2cccc(-c3nc4cc(C)ccc4o3)c2)cc1	11	i	i	i
COc1ccc2c3c(n(C)c2c1)[C@H](CO)N(S(C)(=O)=O)CC31CCN(CC2CCCC2)CC1	i	nt	nt	nt
COCC(=O)N(C)C[C@@H]1Oc2ncc(-c3ccc(F)cc3)cc2C(=O)N([C@@H](C)CO)C[C@H]1C	i	i	i	i
Nc1nc2ccc(C(=O)N3CCCCC3)cc2s1	i	47	i	i
C(=N\Nc1nc2ccccc2[nH]1)/c1ccccn1	i	nt	nt	nt
Clc1cc2cccnc2c2ncccc12	i	106	i	i
CNC(=O)C[C@@H]1CC[C@@H]2[C@@H](COc3ccc(NC(=O)c4ccc(C(F)(F)F)cc4)cc3C(=O)N2C)O1	i	i	i	i
CN(C)C(=O)C[C@@H]1C[C@@H]2c3cc(NC(=O)C4CCC4)ccc3O[C@@H]2[C@H](CO)O1	i	i	i	i
COc1ccc2c3c(n(C)c2c1)[C@H](CO)NCC31CCN(Cc2ccccc2Cl)CC1	i	nt	nt	nt
Cc1noc(C)c1NC(=O)Nc1ccc2c(c1)C(=O)N([C@H](C)CO)C[C@H](C)[C@H](CN(C)S(=O)(=O)c1ccc(Cl)cc1)OCCCC[C@H](C)O2	i	i	i	nt
CC1CCc2sc3nc(NCc4ccco4)n4ncnc4c3c2C1 (configuration not stated)	nt	i	i	i
O=C(Nc1nnc(-c2ccco2)o1)c1ccc(S(=O)(=O)N2CCCC2)cc1	i	i	nt	nt
C[C@@H]1CCCCO[C@H](CN(C)C(=O)Nc2cccc3ccccc23)[C@H](C)CN([C@@H](C)CO)C(=O)c2cc(NC(=O)Nc3ccc4c(c3)OCO4)ccc2O1	i	i	i	122
Cc1cc(=O)[nH]c(Nc2c(C)n(C)n(-c3ccccc3)c2=O)n1	nt	i	i	124
Cc1cccc(S(=O)(=O)N2CC[C@@H]3[C@H](CO)N(C)c4ccc(-c5ccc(C#N)cc5)cc4[C@@H]32)c1	i	i	i	i
COc1ccccc1OCC(O)CN1C(=O)NC(C)(C)C1=O (configuration not stated)	9.4	nt	i	i
Cc1cccc(C2NC(=O)c3ccccc3N2)c1 (configuration not stated)	i	i	nt	nt
CN(C)CC(=O)Nc1ccc2c(c1)[C@H]1C[C@@H](CC(=O)N3CCOCC3)O[C@H](CO)[C@H]1O2	i	i	i	i
S=C(NCc1ccc(Cl)cc1)Nc1ccccc1	nt	nt	i	129
CC(C)CC(NC(=O)C1CCC(C)CC1)C(=O)Nc1cccnc1 (configuration not stated)	nt	i	i	108
SMILES	CFTR F508del cor	ARNT-TACC3 inh	PglD DTNB	Statin myotox sup
Cc1ccc(NC(=S)NCc2ccccn2)cc1	nt	i	i	nt
C[C@H]1CN([C@@H](C)CO)C(=O)Cc2cc(NC(=O)CCCCCC(=O)Nc3ccccc3N)ccc2O[C@@H]1CN(C)Cc1ccccc1	i	i	i	i
Cc1noc(C)c1S(=O)(=O)Nc1ccc2c(c1)C(=O)N([C@@H](C)CO)C[C@@H](C)[C@H](CN(C)CC1CC1)OCCCC[C@H](C)O2	i	i	i	nt
Cc1ccc(NC(=O)CCNS(=O)(=O)c2ccc3[nH]c(=O)oc3c2)cc1F	i	i	i	111
Cc1cc(=O)[nH]c(N/N=C/C2=C(N3CCOCC3)C(=C\c3ccc(Cl)cc3)/CC2)n1	nt	24	nt	i
Cc1noc(C)c1S(=O)(=O)Nc1ccc2c(c1)C(=O)N([C@H](C)CO)C[C@@H](C)[C@@H](CN(C)CC1CCCCC1)OCCCC[C@H](C)O2	i	i	i	i
COc1cccc(C2=CC(c3ccc(N(C)C)cc3)n3nnnc3N2)c1 (configuration not stated)	nt	i	i	i
COc1ccc(/C(O)=C2/C(=O)C(=O)N(CCN(C)C)C2c2ccccn2)cc1OC (configuration not stated)	nt	i	i	118
CCOc1ccccc1NC(=O)CSc1ccc2nnc(-c3cccnc3)n2n1	i	i	nt	nt
